In PubChem BioAssay (Tox21):
Inconclusive results are not listed. Entries that show only a call come without a potency. A structure can be active in one record and inactive in another. Calls of active or inactive are those of the source. Calls follow the shape of the full dose curve.

assay: qHTS assay to identify small molecule agonists of the hypoxia (HIF-1) signaling pathway - cell viability counter screen (AID 1224844); details: HRE-bla ME-180 viability, CellTiter-Glo luminescence, 17 h; series mostly up to 76.8 µM; also: nearly all actives have a fitted effect of over 50% in size
In short: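 HRE-bla ME-180; 0.5% dFBS; cpd 17 h, 37C, 5% CO2; CellTiter-Glo lum., 30 min RT, post-FRET read, same wells.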
Potency is read from the fitted curve at half-maximal effect.

Row | Compound | Potency
1 | COC(C)COC(C)COC(C)CO (configuration not stated) | inactive
2 | C[C@]12CCC(=O)C=C1CC[C@@H]1[C@@H]2C(=O)C[C@@]2(C)[C@H]1CC[C@]2(O)C(=O)CO | inactive
3 | Cc1cccc([N+](=O)[O-])c1C | inactive
4 | CCC(C)c1ccccc1O (configuration not stated) | inactive
5 | O=C(c1ccccc1)c1ccccc1O | inactive
6 | Brc1cc(Oc2cc(Br)c(Br)c(Br)c2Br)c(Br)c(Br)c1Br | 49.2 µM (active) and inactive
7 | CC1=CC2C3CC(C=C3C)C2C1 (configuration not stated) | inactive
8 | Nc1ncn([C@@H]2O[C@H](CO)[C@@H](O)[C@H]2O)c(=O)n1 | 13.8 µM (active)
9 | OC(CCl)CCl | inactive
10 | CCC(C)CO (configuration not stated) | inactive
11 | Cc1ccc2c(n1)Oc1ccc(C(C)C(=O)OCC(=O)N(C)C)cc1C2 (configuration not stated) | inactive
12 | O=C(/C=C/c1ccccc1)OCc1ccccc1 | inactive
13 | C#C[C@]1(O)CC[C@H]2[C@@H]3CCc4cc(OC)ccc4[C@H]3CC[C@@]21C | inactive
14 | Cc1cccc(N(C)C(=S)Oc2ccc3ccccc3c2)c1 | inactive
15 | CC(C(=O)O)c1cccc(C(=O)c2ccccc2)c1 (configuration not stated) | inactive
16 | Cc1c(OCC(F)(F)F)ccnc1CS(=O)c1nc2ccccc2[nH]1 (configuration not stated) | inactive
17 | Clc1nc(Cl)c(Cl)c(Cl)c1Cl | inactive
18 | Cn1cnc([N+](=O)[O-])c1Sc1ncnc2nc[nH]c12 | inactive
19 | O=C(Nc1ccc(Cl)cc1)Nc1ccc(Cl)c(Cl)c1 | inactive
20 | O=CCc1ccccc1 | inactive
21 | OC1CCCCCCCCCCC1 | inactive
22 | OC[C@H]1O[C@@H]2O[C@H]3[C@H](O)[C@@H](O)[C@@H](O[C@H]4[C@H](O)[C@@H](O)[C@@H](O[C@H]5[C@H](O)[C@@H](O)[C@@H](O[C@H]6[C@H](O)[C@@H](O)[C@@H](O[C@H]7[C@H](O)[C@@H](O)[C@@H](O[C@H]8[C@H](O)[C@@H](O)[C@@H](O[C@H]1[C@H](O)[C@H]2O)O[C@@H]8CO)O[C@@H]7CO)O[C@@H]6CO)O[C@@H]5CO)O[C@@H]4CO)O[C@@H]3CO | inactive
